Where “and” joins values, the source holds several entries; their conditions need not be identical. Equal entries are not always repeated. Structures can show the parent of a compound that is named as a salt. The campaign covered roughly 5,800 compounds. About 620 (11%) showed activity. The sample as a whole holds a higher share of actives than the screen did. Unmarked numbers belong to inactive results.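 Rule for the calls: active = score above a cut-off or among the top three wells of a plate; in these data no inactive exceeds 0.85.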
Tested on: primary human hepatic stellate cells (donor 1)
Assay: scaled lipid accumulation score (0 = DMSO-like, 1 = nortriptyline-like); higher = stronger HSC inactivation (lipid re-accumulation), active = hit call of the paper
Conditions: 48 h
Procedure: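 Primary lipid accumulation screen in primary human hepatic stellate cell myofibroblasts (donor 1, passage 8) in 384-well plates. 100 nL of library compound was pin-transferred into 30 µL medium in duplicate, and cells were treated for 48 h. The 'Scaled' score combines distance from plate baseline, toxicity and reproducibility penalties, and is normalised to nortriptyline (positive) and DMSO (negative) controls on each plate. A hit is defined as scaled >0.85 or among the top 3 wells per plate.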

[1] = library stock concentration: 1 mM
[2] = library stock concentration: 10 mM

CN[C@@H]1C[C@H]2O[C@@](C)([C@@H]1OC)n1c3ccccc3c3c4c(c5c6ccccc6n2c5c31)C(=O)NC4 [Staurosporine]
scaled lipid accumulation score [1]: 0.546 (active)

CN[C@@H]1C[C@H]2O[C@@](C)([C@@H]1OC)n1c3ccccc3c3c4c(c5c6ccccc6n2c5c31)C(=O)NC4 [staurosporine]
scaled lipid accumulation score (library stock concentration: 10.7 mM): 0.643

COC(=O)[C@@]1(O)C[C@H]2O[C@]1(C)n1c3ccccc3c3c4c(c5c6ccccc6n2c5c31)C(=O)NC4
scaled lipid accumulation score (library stock concentration: 1.1 mM): 0.142

COC(=O)N1CCN(C(=O)Cc2ccc(Cl)c(Cl)c2)C(CN2CCCC2)C1 (stereo not given)
scaled lipid accumulation score [2]: 0.05

COC(=O)N1CCN(C(=O)Cc2ccc(Cl)c(Cl)c2)C(CN2CCCC2)C1.O=C(O)/C=C/C(=O)O (stereo not given)
scaled lipid accumulation score [2]: 0.902 (active)

O=C(Cc1ccc(Cl)c(Cl)c1)N1CCCCC1CN1CCCC1 (stereo not given)
scaled lipid accumulation score [2]: 0.581 and 0.566

CO[C@H]1CC=C2CCN3CCC4=C(CC(=O)OC4)[C@]23C1 [Dihydro-beta-erythroidine hydrobromide]
scaled lipid accumulation score [2]: ≤ -0.07

COc1ccc2c(c1OC)C(=O)OC2C1c2cc3c(cc2CCN1C)OCO3 (single isomer, unassigned; (+)) [(+)-Hydrastine]
scaled lipid accumulation score [2]: ≤ -0.07

CCCCC/C=C\C/C=C\C/C=C\C/C=C\CCCC(=O)Nc1cccc([N+](=O)[O-])c1 [Arachidonoyl m-Nitroaniline]
scaled lipid accumulation score [1]: ≤ 0

CN(C)C(=O)C(CCN1CCC(O)(c2ccc(Cl)cc2)CC1)(c1ccccc1)c1ccccc1.Cl [Loperamide hydrochloride]
scaled lipid accumulation score [2]: 1.46 (active)

CN(C)C(=O)C(CCN1CCC(O)(c2ccc(Cl)cc2)CC1)(c1ccccc1)c1ccccc1.Cl
scaled lipid accumulation score (library stock concentration: 9.7 mM): 1.02 (active)

CCOC(=O)C1(c2ccccc2)CCN(CCC(C#N)(c2ccccc2)c2ccccc2)CC1
scaled lipid accumulation score [2]: ≤ 0

O=C(N[C@H]1CN2CCC1CC2)c1cc2ccoc2cn1
scaled lipid accumulation score [2]: ≤ -0.055

Cl[C@H]1[C@H](Cl)[C@@H](Cl)[C@@H](Cl)[C@H](Cl)[C@H]1Cl [Lindane]
scaled lipid accumulation score (library stock concentration: 6.9 mM): ≤ -0.001
scaled lipid accumulation score [2]: ≤ 0

OC[C@@H](O)[C@H]1O[C@@H]2O[C@H](C(Cl)(Cl)Cl)O[C@@H]2[C@H]1O
scaled lipid accumulation score [2]: ≤ 0

CN(C)NC(=O)CCC(=O)O [Daminozide]
scaled lipid accumulation score (library stock concentration: 80 uM): ≤ 0
scaled lipid accumulation score (library stock concentration: 400 uM): ≤ 0
scaled lipid accumulation score (library stock concentration: 2 mM): ≤ 0
scaled lipid accumulation score [2]: ≤ 0

CC[C@@H](C(=O)[C@@H](C)[C@@H](O)[C@H](C)[C@@H]1O[C@@H]([C@@H](CC)C(=O)O)CC[C@@H]1C)[C@H]1O[C@]2(C=C[C@@H](O)[C@]3(CC[C@@](C)([C@H]4CC[C@](O)(CC)[C@H](C)O4)O3)O2)[C@H](C)C[C@@H]1C [Salinomycin, sodium]
scaled lipid accumulation score [2]: 0.422

Clc1ccc(C2=CCCC3CCC2N3)cn1 (stereo not given) [UB 165 fumarate]
scaled lipid accumulation score [2]: 0.039

NC1=NC(=O)C(c2ccccc2)O1 (stereo not given) [Pemoline]
scaled lipid accumulation score [2]: ≤ 0

C=C(C)[C@@H]1[C@H]2OC(=O)[C@@H]1[C@]1(O)C[C@H]3OC34C(=O)O[C@H]2[C@@]41C.CC(C)(O)[C@@H]1[C@H]2OC(=O)[C@@H]1[C@]1(O)C[C@H]3OC34C(=O)O[C@H]2[C@@]41C (stereo not given in full) [Picrotoxin]
scaled lipid accumulation score [2]: ≤ -0.055

O=C1C=C2C(=CCOC2O)O1 (stereo not given) [Patulin]
scaled lipid accumulation score [2]: 1.21 (active)

C[C@H](N)Cn1ccc2cc(F)c(Cl)cc21.O=C(O)/C=C/C(=O)O [Ro 60-0175 fumarate]
scaled lipid accumulation score [2]: 0.953 (active)

O=C[C@H](Cl)[C@@H](O)[C@H](O)[C@H](O)CO [2-Chloro-2-deoxy-D-glucose]
scaled lipid accumulation score [2]: ≤ -0.07

CCN1C[C@]2(COC)CC[C@H](O)[C@]34C1[C@@](O)([C@@H](OC)[C@H]23)[C@@]1(O)C[C@H](OC)[C@H]2C[C@@H]4[C@@H]1[C@H]2OC [Delsoline]
scaled lipid accumulation score: ≤ 0

CN(N=O)c1ccc(O)c(O)c1 [Me-3,4-dephostatin]
scaled lipid accumulation score [2]: ≤ -0.055

Br.Br.N=C(NCc1ccc(Cl)cc1)SCCCc1c[nH]cn1 [Clobenpropit dihydrobromide]
scaled lipid accumulation score [2]: 1.53 (active)

N=C(NCc1ccc(Cl)cc1)SCCCc1c[nH]cn1 [Clobenpropit]
scaled lipid accumulation score [2]: 0.903 (active)

Clc1ccc(C2CC3CCC2N3)cn1 (stereo not given)
scaled lipid accumulation score (library stock concentration: 24 mM): ≤ -0.012

C1=C2CCCN[C@H]2[C@@H]2C[C@H]1[C@H]1CCCCN1C2 [Aloperine]
scaled lipid accumulation score (library stock concentration: 3.33 mM): 0.028
scaled lipid accumulation score [2]: 0.068

COc1cc(C=Cc2ccc(OC)c(O)c2)cc(OC)c1
scaled lipid accumulation score [1]: 0.176

— the supplement of paper PMC9135407
